Reference: PubChem BioAssay AID1851 (National Center for Advancing Translational Sciences (NCATS), 2009)
About 4,000 (25%) of roughly 16,000 compounds were called active. Not shown: some 26% with an inconclusive outcome. The list is a sample of the results. A number with no mark means an inactive call. Calls follow the shape of the dose curve; as a rule, active = well fitted curve in the direction sought with a large enough effect; inconclusive = small, poorly fitted or top-dose-only effect, or effect the other way; inactive = no such curve, though single readings can be large or run the other way.

Target: Cytochrome P450 2C9 (Homo sapiens) (UniProt P11712)
Sequence (P11712 whole entry, looked up): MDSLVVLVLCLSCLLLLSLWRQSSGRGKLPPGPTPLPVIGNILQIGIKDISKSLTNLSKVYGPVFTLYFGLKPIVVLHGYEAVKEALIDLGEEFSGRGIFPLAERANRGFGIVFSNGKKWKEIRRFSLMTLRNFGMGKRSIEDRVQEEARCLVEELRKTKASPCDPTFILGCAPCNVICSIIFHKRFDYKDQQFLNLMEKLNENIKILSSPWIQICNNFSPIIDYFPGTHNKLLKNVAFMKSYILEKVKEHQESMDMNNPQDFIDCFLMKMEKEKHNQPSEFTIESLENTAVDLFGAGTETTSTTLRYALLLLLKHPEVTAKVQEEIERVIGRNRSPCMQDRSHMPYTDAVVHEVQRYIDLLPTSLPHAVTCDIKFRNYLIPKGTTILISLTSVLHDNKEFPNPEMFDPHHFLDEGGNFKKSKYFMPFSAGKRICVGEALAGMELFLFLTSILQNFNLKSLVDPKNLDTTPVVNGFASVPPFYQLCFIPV
Assay: Cytochrome panel assay with activity outcomes
Conditions: recombinant CYP, pro-luciferin dealkylation, luminescence, p450-cyp2c9; series mostly up to 57.1 µM; activity, negative = inhibition: at the top concentration
% is scaled to controls: 0 for no effect and ±100 for the full control effect.

Row | SMILES | activity, negative = inhibition | AC50
1 | CCc1ccc(C(C(=O)NCc2ccc(OC)cc2)N(CCOC)C(=O)Cc2cccs2)cc1 (centres undefined) |  | 10 µM (active)
2 | CNc1cc(-c2c(C)noc2C)ncn1 | 9.86% [at 2.29 µM] | 
3 | O=C(Nc1ccc(OC(=O)c2cccnc2)cc1)c1cccnc1 | -16.9% | 
4 | COc1ccc(NC(=O)N2CC[C@@]3(CCCN(S(C)(=O)=O)C3)C2)cc1 | 7.02% | 
5 | CCCc1nnc(NC(=O)Cn2cnc3ccccc3c2=O)s1 |  | 17.8 µM (active)
6 | O=C(N/C(=C\c1cccnc1)C(=O)N1CCOCC1)c1cccc(Br)c1 | -30.3% | 
7 | COc1cc(CNCc2cccs2)ccc1OCC(N)=O |  | inactive
8 | N#Cc1ccccc1Sc1ccccc1N |  | 5.01 µM (active)
9 | CC(=O)NCCNc1cc(-c2ccccc2C)ncn1 | 5.2% [at 2.29 µM] | 
10 | COc1ccc(OC)c(NC(=O)[C@H]2CC=CC[C@H]2C(=O)O)c1 | -19.2% | 
11 | CC(=O)NC1(c2cccc(F)c2)CCN(CC(=O)NC2CCCCC2)CC1 | -16.3% | 
12 | COc1cccc(/C=N/n2nnc3c(cnn3-c3ccccc3)c2=O)c1 | 1.29% | 
13 | O=C(Nc1cccc2cccnc12)[C@@H]1[C@@H](C(=O)O)[C@H]2CC[C@@H]1O2 | 7.28% [at 11.4 µM] | 
14 | Cc1cc(N2CCOCC2)nc2ccc(Cc3ccc4nc(N5CCOCC5)cc(C)c4c3)cc12 |  | 3.98 µM (active)
15 | CCCCn1c(SCC(=O)N2CCCC2)nc2c1c(=O)n(C)c(=O)n2C | -14.8% | 
16 | CCCSc1nc(C)cc(C)c1C(N)=O | 11.5% | 
17 | CCCN(C/C=C\I)[C@@H]1CCc2cccc(O)c2C1 | -11.2% | 
18 | C=CCOc1cccc(/C=N/NC(=O)C(=O)NCc2ccco2)c1 | 1.64% | 
19 | COc1ccc(C(=O)N2CCC3(CCCN(Cc4ccccc4)C3)CC2)cc1 | 4.43% | 
20 | O=C(O)c1ccc(CNCc2ccccc2)cc1 | 10.3% [at 11.4 µM] | 
21 | O=C1C(=O)c2ccccc2C(O)=C1C1CCC(c2ccc(Cl)cc2)CC1 (centres undefined) |  | 2 µM (active)
22 | COc1ccc(C(=O)Nc2ccc(OCC(F)(F)C(F)F)c(C(F)(F)F)c2)cc1OC |  | 7.94 µM (active)
23 | O=C(CNc1cccc(Cl)c1)c1ccc(Cl)cc1 | -14.9% | 
24 | COc1cccc(-c2nc(NC3CCNCC3)c3ccccc3n2)c1 | 11.6% [at 2.29 µM] | 

Row | SMILES | activity, negative = inhibition | AC50
25 | Cc1ccc(S(=O)(=O)N2CCOCC2)cc1NC(=O)COC(=O)CCC(=O)c1cccs1 |  | 14.1 µM (active)
26 | O=C(c1ccco1)N1CCN(c2cc(=O)n(C3CCCCC3)c(=O)[nH]2)CC1 | -1.48% | 
27 | CC(C)(N=NC(C)(C)C1=NCCN1)C1=NCCN1 | 3.47% [at 11.4 µM] | 
28 | CN(Cc1ccco1)c1ncncc1-c1ccoc1 | -8.69% [at 2.29 µM] | 
29 | CCn1c(SCC(=O)NC2CCCCC2)nc2c(c1=O)SC(C)C2 (centres undefined) | 4.71% | 
30 | O=C(c1ccncc1)N1CCC[C@@]2(CCN(Cc3ccccc3)C2)C1 | -19% | 
31 | COc1ccc(-c2nc3cnc(N4CCN(C)CC4)nc3n(CCc3ccccc3)c2=O)cc1 | 2.38% | 
32 | O=C1NC(=O)[C@@](Cc2ccccc2)(c2cccnc2)N1 | -6.71% [at 11.4 µM] | 
33 | CCOC(=O)Nc1ccc(C(=O)Oc2ccccc2)c(O)c1 |  | 17.8 µM (active)
34 | CC(C)(C)C(=O)NC(Nc1cccc2cccnc12)C(Cl)(Cl)Cl (centres undefined) |  | 1.26 µM (active)
35 | COCCn1c(=O)c(-c2ccc(Cl)cc2)nc2cnc(N3CCOCC3)nc21 | -14.6% | 
36 | CCOc1ccc2c(ccc(/C=C\c3cc(C)c4cccnc4c3O)[n+]2C)c1 | 5.89% [at 11.4 µM] | 
37 | CN(C)C(=O)c1ccc(-c2nc(N(C)Cc3ccco3)c3ccccc3n2)cc1 | 5.2% [at 2.29 µM] | 
38 | COc1ncc2ncc(=O)n(C)c2n1 | 14.6% | 
39 | COc1ccc(COC(=O)N/N=C2/C[C@@H](O)[C@@H](O)[C@@H]3[C@@H]4C(=O)N(C(C)(C)C)C(=O)[C@H]4CC[C@@H]23)cc1 | -5.52% [at 11.4 µM] | 
40 | CC(=O)SCC[N+](C)(C)C | 9.28% | 
41 | CCCCCc1nc2c(=O)[nH]c3ccccc3c2o1 | -15.2% | 
42 | COc1ccc(CNC(C)(C)C)cc1Cl | 0.0327% | 
43 | CC(C)CN1CCC2(CC1)CCN(S(=O)(=O)c1ccccc1)CC2 | 2.64% | 
44 | Cc1cccc(NC(=O)C2(c3ccccc3)CC2(Cl)Cl)c1 (centres undefined) |  | 2 µM (active)
45 | COc1ccccc1CN1CC[C@@]2(CCCN(C(C)=O)C2)C1 | 18% | 
46 | COc1ccc(CC(=O)Nc2cccc(-c3nnc(-c4ccco4)o3)c2)cc1 |  | 0.316 µM (active)
47 | O=C1Nc2ccccc2C1=Nc1cccc2ncccc12 | 17.9% [at 11.4 µM] | 
48 | CCOC(=O)C1CCCN(c2ncnc3c2cnn3-c2cccc(C)c2)C1 (centres undefined) |  | 12.6 µM (active)

Row | SMILES | activity, negative = inhibition | AC50
49 | CCN=C1NN=C(c2ccc(C)cc2)CS1 |  | 6.31 µM (active)
50 | Brc1ccc2ncnc(Nc3cccc4ccccc34)c2c1 |  | 2.51 µM (active)
51 | CO[C@@H]1COC(=O)[C@H]2CCCN2C(=O)[C@@H](C)COC(=O)C/C=C\[C@H]1C | 14.2% [at 11.4 µM] | 
52 | O=C(c1ccccc1)c1ccc(OCC(O)CN2CCN(Cc3ccccc3)CC2)cc1 (centres undefined) |  | 12.6 µM (active)
53 | COc1ccc(NC(=O)/C(=C\c2cc(OC)c(OC)cc2[N+](=O)[O-])NC(=O)c2ccccc2)cc1 |  | 7.94 µM (active)
54 | Cc1cc(NC(=O)C2CCCC2)n(-c2nc3ccccc3[nH]2)n1 |  | 3.98 µM (active)
55 | Cc1noc(NC(=O)Nc2ccccc2F)c1C#N | -5.47% [at 11.4 µM] | 
56 | CNc1ncncc1-c1ccc(C(=O)N(C)C)cc1 | -6.73% [at 2.29 µM] | 
57 | OCCN(CO)CO | -10.4% [at 11.4 µM] | 
58 | OC[C@@H](O)CNc1ncnc2ccccc12 | 23.8% [at 11.4 µM] | 
59 | Cc1oc2c(C)c(O)ccc2c(=O)c1-c1ccc2ccccc2n1 | -13.7% | 
60 | O=C(c1ccncc1)N1CCC2(CC1)CCN(c1ccccn1)CC2 |  | 10 µM (active)
61 | CC(C)=CCc1c2c(c3occ(-c4ccc(O)c(O)c4)c(=O)c3c1O)C=CC(C)(C)O2 |  | 3.16 µM (active)
62 | C[N+]1(CCC[N+]2(C)C[C@H]3[C@H](C2)[C@H]2C=C[C@@H]3CC2)CCOCC1 (some centres undefined) | -9.72% [at 11.4 µM] | 
63 | CN(CCCNC(=O)C1CCC(=O)N1Cc1ccccc1Cl)c1ccccc1 (centres undefined) | -22.6% | 
64 | Nc1nc(N)nc(CCCc2nc(N)nc(N)n2)n1 | 9.16% [at 11.4 µM] | 
65 | CC(=O)Nc1c(C)nn(-c2ccc(C)c(C)c2)c1C | -8.65% | 
66 | O=C(CSc1nnc2c3ccccc3c3ccccc3c2n1)Nc1ccccc1 |  | 2.51 µM (active)
67 | CC(=O)NCCNc1ncnc2ccc(-c3c(C)noc3C)cc12 | 27.1% [at 2.29 µM] | 
68 | COCCNC(=O)CCn1c(=O)oc2ccccc21 | 19.3% | 
69 | COc1cccc(CC(C(=O)Nc2cc(C)ccc2C)c2nn[nH]n2)c1OC (centres undefined) | -15.9% | 
70 | O=C(O)Cc1c(O)ccc2ccccc12 | -24.2% [at 11.4 µM] | 
71 | CN(Cc1ccccc1)S(=O)(=O)c1ccc(OCC(=O)N2CCOCC2)cc1 |  | 14.1 µM (active)
72 | CSC1=N/C(=C\c2ccc(C)cc2)C(=O)S1 |  | 22.4 µM (active)

Row | SMILES | activity, negative = inhibition | AC50
73 | O=C(O)c1cccc(C(=O)O)c1S(=O)Cc1ccccc1 (centres undefined) | 7.56% [at 11.4 µM] | 
74 | CCOc1ccc(/C(O)=C2/C(=O)C(=O)N(CCCn3ccnc3)C2c2cccs2)cc1Cl (centres undefined) |  | 5.01 µM (active)
75 | O=c1c(-c2ccc(F)cc2)nc2cncnc2n1C1CC1 | 8.93% | 
76 | O=C(Nc1nnc(CCS(=O)(=O)c2ccc(Br)cc2)s1)c1ccc([N+](=O)[O-])cc1 | 6.65% | 
77 | CO[C@@H]1COC(=O)C/C=C\[C@@H](C)COC(=O)[C@H](Cc2ccccc2)NC(=O)C/C=C\[C@H]1C | -17.6% [at 11.4 µM] | 
78 | COc1ccc2c(c1)c(CC(=O)O)c(C)n2C(=O)c1ccc(Cl)cc1 | 6.09% | 
79 | COc1ccc(S(=O)(=O)NCc2ccc(C(=O)N3CCN(c4ccccn4)CC3)cc2)cc1 |  | 3.98 µM (active)
80 | Cc1cc(C)c(-c2cc([C@H](C)O/N=C3/[C@H]4OC4[C@@H](O)[C@H]4[C@H]3CCn3c(=O)n(-c5ccccc5)c(=O)n34)on2)c(C)c1 (some centres undefined) | -29.1% [at 11.4 µM] | 
81 | CC(=O)N1CCC2(CC1)CN(c1ccccn1)C2 | 5.68% | 
82 | O=C(CCN1CCc2ccccc2C1)Nc1ccc(F)cc1 | -17.2% | 
83 | Cc1ccc(O)c(C(=O)c2cc(C#N)c(=O)n(-c3c(C)n(C)n(-c4ccccc4)c3=O)c2)c1 |  | 15.8 µM (active)
84 | Cc1noc(C)c1C(=O)N1CCC2(CCN(Cc3ccncc3)CC2)CC1 | -13.8% | 
85 | CCCC(=O)NC(Nc1ccccc1F)C(Cl)(Cl)Cl (centres undefined) |  | 8.91 µM (active)
86 | COc1ccc(OCCn2c(C)c(/C=N/n3cnnc3)c3ccccc32)cc1 |  | 0.316 µM (active)
87 | Cc1cccc(NC(=O)C2(c3ccc([N+](=O)[O-])cc3)CCCC2)c1 |  | 20 µM (active)
88 | COc1ccc(NC(=O)N2CC[C@@]3(CCCN(C(C)=O)C3)C2)cc1 | 18.2% | 
89 | CCc1c(O)c2c(c(O)c1C(C)=O)C(=O)c1c(cc(O)c(C(=O)O)c1C(=O)O)C2=O | -13.4% [at 11.4 µM] | 
90 | CN(Cc1ccco1)c1ccnc(-c2ccoc2)n1 | 27.8% [at 2.29 µM] | 
91 | Cc1ccc(-n2c(C)nnc2SCC(=O)N2CCc3ccccc3C2)cc1C | 11.9% | 
92 | Clc1ccccc1-c1cc(NCc2ccccc2)ncn1 | 4.07% [at 2.29 µM] | 
93 | O=C(O)CCCc1ccc2ccccc2c1 | -4.57% [at 11.4 µM] | 
94 | Clc1ccccc1-c1nc(-n2ccnc2)c2ccccc2n1 | -16.4% [at 2.29 µM] | 
